Assay results taken from the supplement of paper PMC7057948, “A genome-wide approach for identification and characterisation of metabolite-inducible systems” (Nature Communications, 2020).

The compounds below were run on PhhR/P_H16_RS18365 L-phenylalanine biosensor (pEH137) (assay: relative induction of RFP reporter vs primary effector; higher = stronger activation). Conditions: inducer concentration 5 mM; 6 h; Cupriavidus necator H16; minimal medium + 0.4% gluconate.
Experimental: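 Orthogonality screen of 21 primary inducers against 21 transcription factor/inducible promoter–mRFP biosensors in C. necator H16 in minimal medium, robotic 96-well format, 5 mM inducer, 30 °C. OD-normalised RFP fluorescence was read 6 h later and expressed as relative induction (%) = 100 × (FL compound − FL uninduced)/(FL primary inducer − FL uninduced); mean of n=4. Cognate pairs (100% by definition) omitted.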
With `C=CC(=O)O` [acrylate] the “relative induction of RFP reporter” value was -0.318%.
In the case of `Nc1ccccc1C(=O)C[C@H](N)C(=O)O` [L-kynurenine], the “relative induction of RFP reporter” value is reported as -0.316%.
In the case of `N[C@@H](Cc1ccc(O)cc1)C(=O)O` [L-tyrosine], the “relative induction of RFP reporter” value is reported as -0.541%.
In the case of `O=c1[nH]c(=O)c2nc[nH]c2[nH]1` [xanthine], the “relative induction of RFP reporter” value is reported as -0.134%.
With `CC(=O)C(C)O` (configuration not stated) [acetoin] the “relative induction of RFP reporter” value was -0.273%.
In the case of `O=C(O)C(=O)c1ccccc1` [phenylglyoxylate], the “relative induction of RFP reporter” value is reported as -0.366%.
For `NCCC(=O)O` [β-alanine], the “relative induction of RFP reporter” value was -0.6%.
For `O=C(O)CS(=O)(=O)O` [sulfonatoacetate], the “relative induction of RFP reporter” value was -0.174%.
For `O=C(O)C(O)C(O)C(=O)O` (configuration not stated) [tartrate], the “relative induction of RFP reporter” value was 0.258%.
With `O=C(O)c1ccccc1` [benzoate] the “relative induction of RFP reporter” value was -0.383%.
In the case of `OC1OC[C@H](O)[C@H](O)[C@H]1O` (mixture of isomers) [L-arabinose], the “relative induction of RFP reporter” value is reported as -0.00622%.
For `O=C(O)c1ccccc1O` [salicylate], the “relative induction of RFP reporter” value was -0.155%.
For `O=C(O)c1ccc(O)c(O)c1` [3,4-dihydroxybenzoate], the “relative induction of RFP reporter” value was -0.638%.
With `O=C(O)CCO` [3-hydroxypropanoate] the “relative induction of RFP reporter” value was -0.273%.
In the case of `C=C(CC(=O)O)C(=O)O` [itaconate], the “relative induction of RFP reporter” value is reported as -0.415%.
In the case of `O=C(O)C1CCCCC1` [cyclohexane-1-carboxylate], the “relative induction of RFP reporter” value is reported as -0.0509%.
In the case of `O=CO` [formate], the “relative induction of RFP reporter” value is reported as -0.0153%.
